The results in this text go back to PMC4336329 (PLoS ONE, 2015).

Out of some 310,000 compounds screened, about 14,000 (4.5%) showed an effect of 50% or more. Effects have a minus sign here. Only a selection was taken, and strong results are over-represented in it overall. Where a SMILES comes first, the peptide text is derived from it. The star is where a group is joined. Boc = CC(C)(C)OC(=O)*; OtBu = CC(C)(C)O*
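Also: peak tail current of the secondary pulse compared with the same well before compound.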

In this experiment the target is human ether-à-go-go-related gene (hERG) potassium channel (human, UniProt Q12809). Kind of experiment: primary screen, population patch clamp on CHO cells stably expressing hERG; higher = less effect of the substance.
human ether-à-go-go-related gene (hERG) potassium channel, sequence (Q12809 whole entry, looked up): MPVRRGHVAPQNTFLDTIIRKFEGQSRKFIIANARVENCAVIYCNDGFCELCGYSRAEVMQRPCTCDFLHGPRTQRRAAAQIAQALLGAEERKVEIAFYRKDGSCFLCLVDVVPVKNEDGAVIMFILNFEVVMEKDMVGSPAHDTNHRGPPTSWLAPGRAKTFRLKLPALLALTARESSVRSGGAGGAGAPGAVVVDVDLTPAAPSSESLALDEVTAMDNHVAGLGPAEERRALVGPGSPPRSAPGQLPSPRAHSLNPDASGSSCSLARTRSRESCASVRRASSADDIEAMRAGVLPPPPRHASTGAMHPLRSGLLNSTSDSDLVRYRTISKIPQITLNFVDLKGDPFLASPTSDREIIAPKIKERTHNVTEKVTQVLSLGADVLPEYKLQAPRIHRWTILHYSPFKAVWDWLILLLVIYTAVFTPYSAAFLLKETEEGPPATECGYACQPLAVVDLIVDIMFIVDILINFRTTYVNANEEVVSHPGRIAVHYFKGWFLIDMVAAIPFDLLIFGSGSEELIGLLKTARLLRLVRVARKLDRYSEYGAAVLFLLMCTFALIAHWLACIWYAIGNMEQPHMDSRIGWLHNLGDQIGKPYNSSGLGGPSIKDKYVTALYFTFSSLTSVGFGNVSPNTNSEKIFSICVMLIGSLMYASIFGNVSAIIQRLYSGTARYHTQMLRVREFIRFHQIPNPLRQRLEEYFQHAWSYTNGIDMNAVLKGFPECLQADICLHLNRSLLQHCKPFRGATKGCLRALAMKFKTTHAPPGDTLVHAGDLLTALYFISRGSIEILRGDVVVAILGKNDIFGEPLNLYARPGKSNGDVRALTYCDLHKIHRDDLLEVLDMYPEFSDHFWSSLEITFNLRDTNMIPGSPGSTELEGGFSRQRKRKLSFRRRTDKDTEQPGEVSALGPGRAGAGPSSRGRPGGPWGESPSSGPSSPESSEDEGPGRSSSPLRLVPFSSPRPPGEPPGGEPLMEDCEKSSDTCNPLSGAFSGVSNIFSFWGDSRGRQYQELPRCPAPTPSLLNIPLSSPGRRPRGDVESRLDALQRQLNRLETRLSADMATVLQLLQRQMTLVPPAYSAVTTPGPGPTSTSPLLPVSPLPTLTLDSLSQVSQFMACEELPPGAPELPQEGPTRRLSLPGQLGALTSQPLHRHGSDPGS
With `COc1ccc(N2CCN(C(=O)CCc3c[nH]c4ccccc34)CC2)cc1`, the “hERG current change (%, negative = inhibition) at 10uM” value is listed as -10.2%.
As for `N#Cc1ccccc1CSc1nc(N2CCCCC2)nc(N2CCCCC2)n1`, the “hERG current change (%, negative = inhibition) at 10uM” value was 5.79%.
Turning to `O=C(c1ccc(Cl)cc1)C1CCCN(C(=O)c2csnn2)C1` (centres unmarked), the “hERG current change (%, negative = inhibition) at 10uM” value was 0.734%.
`O=C(NCCCn1ccnc1)/C(=C\c1cccnc1)NC(=O)c1cccc(Br)c1`: the “hERG current change (%, negative = inhibition) at 10uM” value is reported as -0.509%.
In the case of `Cc1ccc(S(=O)(=O)N2CCC(C)CC2)c([N+](=O)[O-])c1`, the “hERG current change (%, negative = inhibition) at 10uM” value is -12.9%.
For `Cc1ccc(C)c2[nH]c(=O)c(CN(Cc3ccco3)S(=O)(=O)c3ccc4c(c3)OCCO4)cc12`, the “hERG current change (%, negative = inhibition) at 10uM” value was 9.44%.
For `Cc1cc(NC(=O)C(Cl)c2ccccc2)no1` (centres unmarked), the “hERG current change (%, negative = inhibition) at 10uM” value turned out to be -0.0237%.
For the compound `O=C(NCC1CCCO1)C1CCN(S(=O)(=O)c2cc(Cl)ccc2Cl)CC1` (centres unmarked), the “hERG current change (%, negative = inhibition) at 10uM” value is reported as -19%.
Consider `CCCCn1c(SCc2cccc([N+](=O)[O-])c2)nc2ccsc2c1=O`, for which the “hERG current change (%, negative = inhibition) at 10uM” value amounted to 10%.
Regarding `CCOc1ccc(NC(=O)N2CCCC2C(=O)NCC2CCCO2)cc1` (centres unmarked), the “hERG current change (%, negative = inhibition) at 10uM” value came to 18.5%.
As for `Cl.N=c1sccn1CC(=O)Nc1cc(Cl)ccc1[N+](=O)[O-]`, the “hERG current change (%, negative = inhibition) at 10uM” value is 2.64%.
To `CC(C)Cn1cnc2c1c(=O)n(C)c(=O)n2C` belongs 27.8%; to `COC(=O)c1ccc(NC(=O)N2CCC(O)(c3cccnc3)CC2)cc1`, 9.11%; to `CCc1nc(SCC(=O)NCc2ccco2)c2c(=O)n(C)c(=O)n(C)c2n1`, -0.832%.
With `CC1CCN(CC(=O)Nc2nccs2)CC1`, the “hERG current change (%, negative = inhibition) at 10uM” value came to 13.6%.
For `CCc1ccc(NC(=O)CN(c2ccc(OC)cc2)S(=O)(=O)c2c(C)nn(C)c2C)cc1` the value was -4.36%; for `Cl.Cn1c(=N)n(CC(O)c2cccc3ccccc23)c2ccccc21` (centres unmarked), -67%.
To `CN(CCO)CC(O)CN(c1ccccc1)c1ccccc1.Cl` (centres unmarked) belongs -52.1%; to `Cc1ccc(C(=O)C2CCN(CC(=O)NCc3ccc(F)cc3)CC2)cc1`, -53.3%; to `COc1ccc2[nH]c(=O)c(CN(C(=O)C(C)C)c3ccccc3OC)cc2c1`, -2.54%.
Turning to `Cc1cc(C(C)(C)C)c(OC(=O)[C@@H]2OC(c3ccccc3)=C[C@H]2c2ccccc2)c(C(C)(C)C)c1`, the “hERG current change (%, negative = inhibition) at 10uM” value is reported as 7.58%.
Take `COc1ccc(N(CC(=O)NC2CC3CCC2C3)S(=O)(=O)c2ccccc2)cc1Cl` (centres unmarked): the “hERG current change (%, negative = inhibition) at 10uM” value is -19.4%.
On to `Cc1cc2c(cc3c(=O)n(CC(=O)NCCCN4CC(C)CC(C)C4)ncn32)s1` (centres unmarked), for which the “hERG current change (%, negative = inhibition) at 10uM” value was -53.4%.
As for `CCCCCC(O)CCC(=O)NNC1=CC(=O)CC(C)(C)C1` (centres unmarked), the “hERG current change (%, negative = inhibition) at 10uM” value is 13.9%.
For the compound `CCN1C(=O)/C(=C/C=C2/SCCN2C)SC1=S`, the “hERG current change (%, negative = inhibition) at 10uM” value is listed as 4.78%.
`CCN(CC)c1cc(C)c2cc(NC(=O)c3ccc(Br)o3)ccc2n1`: the “hERG current change (%, negative = inhibition) at 10uM” value is recorded as -76.1%.
Take `O=C(CN(C(=O)C1CSC(=O)C1)c1cccc(F)c1)NCc1ccc2c(c1)OCO2` (centres unmarked): the “hERG current change (%, negative = inhibition) at 10uM” value came out at -14.7%.
For the compound `O=C(CN1C(=O)NC2(CCCc3ccccc32)C1=O)NCc1cccs1` (centres unmarked), the “hERG current change (%, negative = inhibition) at 10uM” value is 6.2%.
On to `COc1ccc(Nc2nc(-c3cccc([N+](=O)[O-])c3)nc3ccccc23)cc1`, for which the “hERG current change (%, negative = inhibition) at 10uM” value came out at -5.91%.
To `CCn1ncc(CN2CCCC(CNC(=O)c3ccc(F)cc3)C2)c1C` (centres unmarked) belongs -1.04%.
`Cc1ccc(CS(=O)Cc2ccc(C(=O)N3CCN(c4ccccn4)CC3)o2)cc1` (centres unmarked): the “hERG current change (%, negative = inhibition) at 10uM” value came to -10.1%.
On to `Cc1ccc(CNC(=O)c2cc3c(s2)CN(Cc2ccccc2)C3)cc1.Cl`, for which the “hERG current change (%, negative = inhibition) at 10uM” value came to 3.85%.
Regarding `CCOC(=O)N1CCN(C(=O)CSc2nnc(COc3ccc(Cl)cc3)o2)CC1`, the “hERG current change (%, negative = inhibition) at 10uM” value is on record as -37.8%.
Take `Cc1cc(C)cc(NC(=S)NC2CC3CCCC(C2)N3C2CC2)c1` (centres unmarked): the “hERG current change (%, negative = inhibition) at 10uM” value is reported as -67.3%.
On to `CCOc1ccc(-n2cc(-c3ccccc3)c3c(=O)[nH]cnc32)cc1`, for which the “hERG current change (%, negative = inhibition) at 10uM” value is given as 17.2%.
For `Cc1ccc(-c2noc(-c3ccno3)n2)cc1`, the “hERG current change (%, negative = inhibition) at 10uM” value is recorded as 9.19%.
Take `CCn1c(SCC(=O)NC2CC2)nnc1-c1ccc(OC)cc1`: the “hERG current change (%, negative = inhibition) at 10uM” value is given as 17.4%.
`Cc1ccc(OCC(O)Cn2c(=N)n(CCN3CCCCC3)c3ccccc32)cc1.Cl` (centres unmarked): the “hERG current change (%, negative = inhibition) at 10uM” value is on record as -72.9%.
For `CN(C)N1C(=O)CC(C)(c2ccc([N+](=O)[O-])cc2)C1=O` (centres unmarked), the “hERG current change (%, negative = inhibition) at 10uM” value came out at -0.575%.
Regarding `CN1/C(=C\C(=O)CSc2nnc(NCc3ccccc3)s2)C(C)(C)c2ccccc21`, the “hERG current change (%, negative = inhibition) at 10uM” value is given as -13.1%.
For `COc1cc(CNn2nnnc2N)ccc1OCc1c(Cl)cccc1Cl` the value was -1.22%; for `c1ccc(C2CC(c3ccccc3)n3ncnc3N2)cc1` (centres unmarked), -17.3%.
For the compound `Cc1cc(C(=O)CN2C(=O)CN(C)C2=O)c(C)n1-c1cccc(S(=O)(=O)N2CCOCC2)c1`, the “hERG current change (%, negative = inhibition) at 10uM” value was -49.8%.
On to `CCn1ccnc1CN(C)Cc1nc(CCC(C)C)no1`, for which the “hERG current change (%, negative = inhibition) at 10uM” value is 4.23%.
To `CCOC(=O)c1ccc(CNC(=O)c2cc(COc3ccccc3SC)on2)o1` belongs 1.07%; to `CCN(CC)CCOC(=O)C(c1ccccc1)c1ccccc1.Cl`, -52.2%.
Turning to `CN(Cc1ccccc1)S(=O)(=O)c1ccc(OCC(=O)N2CCC(C(N)=O)CC2)cc1`, the “hERG current change (%, negative = inhibition) at 10uM” value is reported as -2.99%.
For the compound `COc1cc(CNCCN(C)C)ccc1OCc1c(F)cccc1Cl.Cl`, the “hERG current change (%, negative = inhibition) at 10uM” value was -19.6%.
For `O=C(NCC1CCN(Cc2ccc(Cl)cc2)CC1)C1CCCN(c2ncnc3c2nc2n3CCCCC2)C1` (centres unmarked) the value was -65.7%; for `COc1cc(OC)cc(C(=O)N[C@H](C(=O)Nc2cccc(S(=O)(=O)N3CCCC3)c2)C(C)C)c1`, 2.47%.
As for `Br.c1ccc(-c2cc3n(c2)CCc2ccccc2-3)cc1`, the “hERG current change (%, negative = inhibition) at 10uM” value is reported as 4.17%.
With `CNC(=O)COC(=O)c1ccccc1NC(=O)c1ccco1`, the “hERG current change (%, negative = inhibition) at 10uM” value is on record as -52.1%.
For `Nc1c(C(=O)C2CC2)sc2nc(-c3ccccc3)cc(C(F)(F)F)c12`, the “hERG current change (%, negative = inhibition) at 10uM” value is 18.8%.
For `CC(C)(CO)Nc1ccc([N+](=O)[O-])cc1[N+](=O)[O-]`, the “hERG current change (%, negative = inhibition) at 10uM” value is -8.26%.
On to `CCOC(=O)N1CCN(C(=O)c2cnc3n(c2=O)CCS3)CC1`, for which the “hERG current change (%, negative = inhibition) at 10uM” value amounted to 7.34%.
For `COc1ccc(F)cc1C(=O)C1CCCN(Cc2c(C)n(C)n(-c3ccccc3)c2=O)C1` (centres unmarked) the value was -11.5%; for `CNC(=O)C(C)Sc1ccc(S(=O)(=O)N2CCOCC2)cn1` (centres unmarked), -0.356%; for `O=C(Cn1nc2sc3ccccc3n2c(=O)c1=O)c1cccs1`, 7.63%.
To `O=C(Cc1ccccc1)NC(=S)Nc1ccc(OC(F)F)cc1` belongs -2.31%.
`CC(NC(=O)C(CC(=O)OC(C)(C)C)NC(=O)OC(C)(C)C)C(N)=O` (centres unmarked) (Boc-Asp(OtBu)-Ala-NH2; configuration not given here): the “hERG current change (%, negative = inhibition) at 10uM” value is -5.99%.
To `COc1ccc([N+](=O)[O-])cc1N(CC(O)CN(CC(C)C)CC(C)C)S(=O)(=O)c1ccccc1` (centres unmarked) belongs -1.91%; to `CCN(CC)CC(=O)c1c[nH]c2ccc(OC)cc12`, -22.9%; to `C#CCNC(=O)C1=C[C@@H](c2ccc(Br)cc2)[C@H](CCCO)[C@@H](OCC)O1`, -28.4%.
To `CCOC(=O)c1ccc(NC(=S)NC2CCCC2)cc1` belongs -7.86%; to `C=CCn1c(SCc2ccc(C(=O)OC)cc2)nnc1-c1sc(N)nc1C`, -8.5%; to `CC(C)CN(C(=O)COC(=O)c1ccc(Br)cc1)c1c(N)n(Cc2ccccc2)c(=O)[nH]c1=O`, -2.83%.
For the compound `O=C(N/N=C/c1cccs1)c1cnccn1`, the “hERG current change (%, negative = inhibition) at 10uM” value is reported as -1.91%.
For `Cc1ccc(NC(=S)N(CCN(C)C)Cc2cc3cccc(C)c3[nH]c2=O)cc1` the value was -55.6%.
As for `CC(=O)N(c1ccccc1)C1SC(=O)N(c2ccccc2)C1=O` (centres unmarked), the “hERG current change (%, negative = inhibition) at 10uM” value was 13.9%.
Take `CC[n+]1c(/C=C/N(C)c2ccccc2)sc2ccc(Cl)cc21.[O-][Cl+3]([O-])([O-])[O-]`: the “hERG current change (%, negative = inhibition) at 10uM” value is reported as -62.6%.
Consider `CCOc1ccc(CNC(=O)CCC(=O)n2ncc3ccc(Cl)cc32)cc1`, for which the “hERG current change (%, negative = inhibition) at 10uM” value came to -1.82%.
Consider `CCOC(=O)C1=C(C)NC(=S)NC1c1ccc(-c2cccc(Cl)c2C)o1` (centres unmarked), for which the “hERG current change (%, negative = inhibition) at 10uM” value was 14.4%.
On to `CCn1c(=O)c(=O)n(CC)c2cc(S(=O)(=O)Nc3ccc(C)cc3)ccc21`, for which the “hERG current change (%, negative = inhibition) at 10uM” value is reported as 7.02%.
As for `Cc1ccccc1C1CCCN(Cc2nc(CC3CC3)no2)C1` (centres unmarked), the “hERG current change (%, negative = inhibition) at 10uM” value is recorded as -12.7%.
In the case of `COc1ccc(C(=O)NC2CC2)cc1OC1CCN(Cc2ccccc2F)CC1`, the “hERG current change (%, negative = inhibition) at 10uM” value was -78%.
`Cc1ccc(-n2c(-c3ccc(Br)cc3)c[n+]3c2CCc2ccc4cccnc4c2-3)cc1.[Br-]`: the “hERG current change (%, negative = inhibition) at 10uM” value was -74.2%.
`CCOc1ccc(N2C(=O)CSC23CCCCC3)cc1`: the “hERG current change (%, negative = inhibition) at 10uM” value was -3.56%.
For the compound `C/C(=C\C(=S)Nc1ccccc1)Nc1ccccc1`, the “hERG current change (%, negative = inhibition) at 10uM” value is 22.4%.
For `Cc1cc(C)nc(N2Cc3ccccc3C2=N)n1`, the “hERG current change (%, negative = inhibition) at 10uM” value is recorded as -56%.
On to `O=C(Nc1cc(-c2nc3ncccc3o2)ccc1Cl)c1ccc2c(c1)OCO2`, for which the “hERG current change (%, negative = inhibition) at 10uM” value turned out to be 10.2%.
On to `O=C(CN1CCN(S(=O)(=O)c2ccc(F)cc2)CC1)Nc1cccc(C(F)(F)F)c1`, for which the “hERG current change (%, negative = inhibition) at 10uM” value was -55.5%.
As for `CC1(C)CC(=O)C=C(NNC(=O)C2CCCCC2)C1`, the “hERG current change (%, negative = inhibition) at 10uM” value is 8.47%.
For the compound `CCOC(=O)NC1(C(F)(F)F)N=C(c2ccccc2)NC1=O` (centres unmarked), the “hERG current change (%, negative = inhibition) at 10uM” value is listed as 4.77%.
As for `Cc1cc(Cl)ccc1OCCCC(=O)NCc1ccncc1`, the “hERG current change (%, negative = inhibition) at 10uM” value turned out to be -44.4%.
Regarding `COc1ccc(N(CC(=O)NCCSCc2ccco2)S(=O)(=O)c2ccccc2)cc1`, the “hERG current change (%, negative = inhibition) at 10uM” value was -9.08%.
As to `Cc1ccc(C2CCN(C(=S)NC3CCCCC3)C2)cc1` (centres unmarked), the “hERG current change (%, negative = inhibition) at 10uM” value is recorded as -5.82%.
Regarding `CN(C)CCNC(=O)CCn1nc(-c2ccc(Cl)cc2)ccc1=O`, the “hERG current change (%, negative = inhibition) at 10uM” value is on record as -15.4%.
Take `Cc1ccc(SCc2cc(=O)[nH]c(N3CCOCC3)n2)cc1`: the “hERG current change (%, negative = inhibition) at 10uM” value is -0.0128%.
Turning to `Cc1ccc(-c2nc(CSCC(=O)NCCCN3CCOCC3)c(C)o2)cc1`, the “hERG current change (%, negative = inhibition) at 10uM” value is reported as 14.1%.
